The list is not random: actives were taken first. Their share in the collection is about 1.2%.
MEX-5 binding = C. elegans MEX-5 TCR-2 RNA binding activity. MEX-5/FITC-TCR2 RNA binding, fluorescence polarization; hits give low values. activity score (negative = inhibition of binding), % at 10 µM. 300,000 compounds, 0.38% hits. Q9XUB2;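 active = inhibition past about -25% in most replicates, and total fluorescence under double the plate's negative control median, limit read from the data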;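 note: 0% = DMSO and -100% = 5 µM competing unlabeled TCR2 RNA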
eLon inh = E. coli protease La inhibition. P0A9M0. purified E. coli Lon protease, fluorescence polarization. inhibition, % at 7.94 µM. 360,000 compounds, 0.42% hits; in the data active = inhibition above about 13%, passing the limit was not always enough;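 note: 0% = enzyme with probe and DMSO and 100% = no enzyme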
Bcl-xL primary = inhibitors of human Bcl-xL; Q07817; inhibition, % at 10.9 µM; GST-Bcl-xL / FITC-Bim BH3 peptide fluorescence polarization; 320,000 compounds, 0.7% hits;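 active = inhibition above the mean of all tested compounds plus 3 SD, cutoff set per campaign, cut at about 30% in these data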;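 note: 0% = DMSO wells and 100% = unlabeled Bim-BH3 peptide competitor; inhibitors lower millipolarization by displacing the labeled peptide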
Target sequence (Q07817 whole entry, looked up): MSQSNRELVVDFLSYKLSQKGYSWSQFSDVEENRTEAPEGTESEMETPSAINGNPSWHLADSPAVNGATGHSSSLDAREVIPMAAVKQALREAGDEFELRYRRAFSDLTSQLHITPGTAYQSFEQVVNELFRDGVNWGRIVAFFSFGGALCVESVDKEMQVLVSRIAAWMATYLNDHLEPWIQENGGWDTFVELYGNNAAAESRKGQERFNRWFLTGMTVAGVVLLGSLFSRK
LANA DNA inh = blocks KSHV LANA C-terminal domain binding to DNA; inhibition, % at 9 µM; MBP-C-LANA/FAM-LBS DNA binding, fluorescence polarization; AID 504423; 340,000 compounds, 0.078% hits;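 active = highest replicate inhibition at or above 60% at 9 µM, even if other replicates fall short; inactive = all replicates below 60% inhibition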;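 note: 0% = neutral control wells and 100% = 4 µM acridine orange control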
GLD-1 RNA inh = GLD-1-TGE RNA interaction inhibition (C. elegans); Q17339; purified GLD-1 + fluorescein TGE RNA, fluorescence polarization; inhibition, % at 5.96 µM; 320,000 compounds, 0.44% hits;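 active = percent inhibition above a per-plate cutoff, the plate mean of test compounds plus 3 SD, cut at about 30% in these data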;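 note: 0% = DMSO wells with GLD-1 and probe and 100% = wells lacking GLD-1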
Keap1 Nrf2 FP = disrupts human Keap1 binding to Nrf2 peptide; inhibition, % at 9.4 µM; 340,000 compounds, 0.15% hits; Keap1 Kelch-Nrf2 peptide fluorescence polarization, 1536-well; Q14145; in the data active = inhibition above about 12%;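 note: human Keap1 Kelch domain with fluorescein labeled Nrf2 9mer peptide probe; 0% = neutral control wells and 100% = peptide positive control; higher means more block of Keap1 binding to Nrf2 peptide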
Numbers without * were called inactive.

How did Cc1ccc(C)n1Cc1ccc(C(=O)O)cc1 do in these assays?
eLon inh: -3; Bcl-xL primary: 41*; LANA DNA inh: 114*; GLD-1 RNA inh: 22; Keap1 Nrf2 FP: -4

How did O=S(=O)(O)c1cc(O)c2c(O)c(N=Nc3cc(Cl)ccc3O)c(S(=O)(=O)O)cc2c1 do in these assays?
MEX-5 binding: -46*; eLon inh: 45*; Bcl-xL primary: 29; LANA DNA inh: 50; GLD-1 RNA inh: 3; Keap1 Nrf2 FP: 0

What do the screens show for `CN1/C(=C\C=N\NC(=O)c2ccc(O)cc2)C(C)(C)c2ccccc21`?
MEX-5 binding: 5; eLon inh: 13; Bcl-xL primary: 39*; LANA DNA inh: -2; GLD-1 RNA inh: 32*; Keap1 Nrf2 FP: -7

How did Cc1cc(NS(=O)(=O)c2ccc(Nc3nc(-c4sc(N)nc4C)cs3)cc2)no1 do in these assays?
MEX-5 binding: -29*; eLon inh: -4; Bcl-xL primary: 9; LANA DNA inh: 60; GLD-1 RNA inh: 11; Keap1 Nrf2 FP: -6

What do the screens show for `Nc1ncnc(NNC(=O)CNC(=O)c2c(F)cccc2Cl)c1[N+](=O)[O-]`?
MEX-5 binding: -66*; eLon inh: 5; Bcl-xL primary: 6; LANA DNA inh: 1; GLD-1 RNA inh: -1; Keap1 Nrf2 FP: 0

How did S=c1[nH]nc2ccc3ccccc3n12 do in these assays?
eLon inh: -1

Results for Cc1ccc(C2C3=C(CCCC3=O)Nc3[nH]c(=S)[nH]c(=O)c32)cc1 (stereo not given) ?
MEX-5 binding: -1; eLon inh: 2; Bcl-xL primary: 8; LANA DNA inh: -1; GLD-1 RNA inh: 3; Keap1 Nrf2 FP: -3

How did COc1ccc(C(=O)NC2=NCCS2)cc1S(=O)(=O)N1CCOCC1 do in these assays?
eLon inh: -7

What do the screens show for `CC(C)c1ccc(NC(=O)CN2C(=O)NC(C)(C3CC3)C2=O)cc1` (stereo not given)?
eLon inh: -4; Bcl-xL primary: 1; LANA DNA inh: 0; GLD-1 RNA inh: 4; Keap1 Nrf2 FP: 3

How did CC(C)CNc1ncnc2c1ncn2[C@H]1CN(C2CCCC2)C[C@@H](CO)O1 do in these assays?
eLon inh: -1

What do the screens show for `CC(N=Cc1cccc(O)c1O)c1ccccc1` (stereo not given)?
MEX-5 binding: -3; eLon inh: 10; Bcl-xL primary: 33*; LANA DNA inh: 3; GLD-1 RNA inh: 15; Keap1 Nrf2 FP: 1

What do the screens show for `COc1ccc(CC(=O)Nc2cccc(S(=O)(=O)N3CCCCCC3)c2)cc1OC`?
MEX-5 binding: 0; eLon inh: -5; Bcl-xL primary: 1; LANA DNA inh: -1; GLD-1 RNA inh: 1; Keap1 Nrf2 FP: 0

How did CC(=O)Nc1nnc(SCc2cccc(F)c2)s1 do in these assays?
MEX-5 binding: -2; eLon inh: -4; Bcl-xL primary: 47*; LANA DNA inh: -1; GLD-1 RNA inh: 0; Keap1 Nrf2 FP: -4

How did CN(CC(=O)Nc1ccccc1C(F)(F)F)C(=O)c1ccccc1Sc1ccccc1C#N do in these assays?
eLon inh: 6; Bcl-xL primary: 1; LANA DNA inh: 0; GLD-1 RNA inh: 6; Keap1 Nrf2 FP: -2

How did O=S(=O)([N-]c1nc2ccccc2nc1-n1cc[n+](Cc2ccccc2)c1)c1ccccc1 do in these assays?
MEX-5 binding: -3; eLon inh: -5; Bcl-xL primary: 17; LANA DNA inh: 2; GLD-1 RNA inh: 12; Keap1 Nrf2 FP: -2

Results for Cc1[nH]c2ccccc2c1/C=N/NC(=S)NC(C)C ?
MEX-5 binding: -26*; eLon inh: -32; Bcl-xL primary: -3; LANA DNA inh: -2; GLD-1 RNA inh: -16; Keap1 Nrf2 FP: -3

How did CCN1/C(=C/C=C/C=C/c2sc3ccccc3[n+]2CC)Sc2ccccc21 do in these assays?
MEX-5 binding: 6; Bcl-xL primary: 128*; GLD-1 RNA inh: -32
